The campaign covered roughly 1,000 compounds. About 570 (57%) were called active. How the calls were made is not given here. So high a share suggests a set chosen from earlier hits. This excerpt belongs to a sample that is enriched for actives.

The target of this experiment is Potassium voltage-gated channel subfamily KQT member 2 (Rattus norvegicus) (UniProt O88943). The experiment can be described thus: rat KCNQ2 potassium channel inhibitors, confirmation, cell-based, thallium flux (AID 493025).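 Further: 0% = vehicle wells and values are ratio percent relative to vehicle.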 The note with it: KCNQ2-expressing cells, at 10 µM, hits give low values.
Sequence of Potassium voltage-gated channel subfamily KQT member 2 (Rattus norvegicus) (O88943 whole entry, looked up): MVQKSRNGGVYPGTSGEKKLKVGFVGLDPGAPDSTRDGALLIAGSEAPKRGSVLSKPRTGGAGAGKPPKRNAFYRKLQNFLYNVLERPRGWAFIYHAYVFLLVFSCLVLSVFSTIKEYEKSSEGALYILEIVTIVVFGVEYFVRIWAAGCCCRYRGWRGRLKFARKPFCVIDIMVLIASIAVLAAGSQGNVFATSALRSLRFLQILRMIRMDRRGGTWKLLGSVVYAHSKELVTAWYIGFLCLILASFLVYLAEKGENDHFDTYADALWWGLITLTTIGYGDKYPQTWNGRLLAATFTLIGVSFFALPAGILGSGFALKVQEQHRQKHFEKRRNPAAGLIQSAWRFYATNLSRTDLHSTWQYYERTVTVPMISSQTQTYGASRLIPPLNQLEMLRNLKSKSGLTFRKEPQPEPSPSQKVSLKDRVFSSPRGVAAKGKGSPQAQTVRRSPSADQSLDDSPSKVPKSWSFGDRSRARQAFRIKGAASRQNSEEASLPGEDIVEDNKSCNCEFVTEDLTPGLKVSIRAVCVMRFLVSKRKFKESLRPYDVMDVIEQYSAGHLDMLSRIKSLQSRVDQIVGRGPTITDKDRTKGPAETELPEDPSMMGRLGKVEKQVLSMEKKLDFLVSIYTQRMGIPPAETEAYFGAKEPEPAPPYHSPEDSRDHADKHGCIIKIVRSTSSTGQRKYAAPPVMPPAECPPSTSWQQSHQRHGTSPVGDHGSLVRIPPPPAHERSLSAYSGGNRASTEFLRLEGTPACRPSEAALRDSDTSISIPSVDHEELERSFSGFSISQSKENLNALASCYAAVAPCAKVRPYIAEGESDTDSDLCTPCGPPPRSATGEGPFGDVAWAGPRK
Regarding `CN(C)CC1Oc2ccccc2OC1(O)c1ccccc1` (configuration not stated), the activity change, negative = inhibition was -32% (active).
Under `O=C(NC(c1ccc(Cl)cc1)P(=O)(Oc1ccccc1)Oc1ccccc1)OCc1ccccc1` (configuration not stated) stands -23% (active).

The values are drawn from PubChem BioAssay AID493025 (Johns Hopkins Ion Channel Center, 2011).
